Experimental data published in the supplement of paper PMC6411743.
± gives the standard deviation of the averaged measurements. Targets with the largest changes are over-represented here; the source holds about 6,500 in all.

Compound: Nc1ncnc2c1ncn2[C@@H]1O[C@H](COP(=O)(O)OP(=O)(O)OP(=O)(O)O)[C@@H](O)[C@H]1O [adenosine triphosphate]
Assay: NP40-soluble protein abundance relative to vehicle (solubility fold change) (ratio); higher = more soluble protein in presence of ATP
Method in brief: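 Values are fold changes against the detergent-processed vehicle, based on vsn-normalised intensities. Jurkat crude lysate was treated at eight concentrations from 0.1 to 10 mM (10 min at room temperature, then 3 min at 37 °C), solubilised with 0.8% NP40 and benzonase, ultracentrifuged and analysed by TMT-labelled LC-MS/MS over three independent experiments.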

Sequence of UniProt P38398 (P38398 whole entry, looked up): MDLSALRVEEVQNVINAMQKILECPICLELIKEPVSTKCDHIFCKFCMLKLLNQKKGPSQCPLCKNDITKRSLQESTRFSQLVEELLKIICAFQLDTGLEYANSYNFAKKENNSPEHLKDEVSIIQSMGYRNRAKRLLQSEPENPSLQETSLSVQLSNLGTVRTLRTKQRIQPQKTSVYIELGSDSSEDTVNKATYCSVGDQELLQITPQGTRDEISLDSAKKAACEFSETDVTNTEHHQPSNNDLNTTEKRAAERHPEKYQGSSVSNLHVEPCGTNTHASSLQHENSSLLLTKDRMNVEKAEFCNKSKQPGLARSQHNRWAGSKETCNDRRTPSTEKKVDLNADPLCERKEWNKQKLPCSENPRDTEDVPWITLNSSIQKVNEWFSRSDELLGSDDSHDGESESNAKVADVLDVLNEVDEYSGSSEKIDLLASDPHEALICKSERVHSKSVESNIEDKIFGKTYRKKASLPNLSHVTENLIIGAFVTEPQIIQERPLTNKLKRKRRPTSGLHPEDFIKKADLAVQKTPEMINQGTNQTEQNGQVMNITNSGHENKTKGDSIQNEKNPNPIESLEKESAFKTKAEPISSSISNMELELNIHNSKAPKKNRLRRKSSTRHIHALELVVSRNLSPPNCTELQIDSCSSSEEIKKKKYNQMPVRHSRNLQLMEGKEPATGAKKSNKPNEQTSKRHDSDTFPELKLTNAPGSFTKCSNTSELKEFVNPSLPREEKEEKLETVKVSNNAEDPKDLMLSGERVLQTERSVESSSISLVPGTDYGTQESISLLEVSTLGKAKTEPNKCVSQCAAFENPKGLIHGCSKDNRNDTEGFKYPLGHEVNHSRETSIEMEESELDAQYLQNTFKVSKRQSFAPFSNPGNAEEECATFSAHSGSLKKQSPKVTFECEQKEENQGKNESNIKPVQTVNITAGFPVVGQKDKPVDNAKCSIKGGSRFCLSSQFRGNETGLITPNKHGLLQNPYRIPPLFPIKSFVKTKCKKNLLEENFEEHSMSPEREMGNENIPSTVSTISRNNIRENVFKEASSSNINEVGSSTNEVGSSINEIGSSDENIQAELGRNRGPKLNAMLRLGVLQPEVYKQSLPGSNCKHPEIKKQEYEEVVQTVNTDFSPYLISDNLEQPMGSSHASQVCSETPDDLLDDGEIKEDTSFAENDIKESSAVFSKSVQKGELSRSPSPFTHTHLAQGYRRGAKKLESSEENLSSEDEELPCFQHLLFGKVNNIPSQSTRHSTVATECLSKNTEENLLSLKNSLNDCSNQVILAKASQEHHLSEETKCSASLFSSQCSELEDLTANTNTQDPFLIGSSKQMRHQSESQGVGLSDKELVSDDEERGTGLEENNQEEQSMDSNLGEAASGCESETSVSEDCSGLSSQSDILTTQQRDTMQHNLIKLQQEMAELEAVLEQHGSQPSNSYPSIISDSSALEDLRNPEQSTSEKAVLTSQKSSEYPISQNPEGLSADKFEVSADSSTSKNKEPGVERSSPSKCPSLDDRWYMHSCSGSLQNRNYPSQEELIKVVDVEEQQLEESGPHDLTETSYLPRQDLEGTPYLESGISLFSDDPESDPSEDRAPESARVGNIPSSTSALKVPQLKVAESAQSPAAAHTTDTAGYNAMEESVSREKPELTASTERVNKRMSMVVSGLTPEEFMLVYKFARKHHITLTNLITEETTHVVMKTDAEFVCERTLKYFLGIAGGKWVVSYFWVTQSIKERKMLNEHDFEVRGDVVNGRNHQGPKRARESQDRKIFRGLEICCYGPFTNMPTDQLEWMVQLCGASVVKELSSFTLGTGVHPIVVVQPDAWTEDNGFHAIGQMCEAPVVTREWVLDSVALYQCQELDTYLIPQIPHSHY
Sequence of UniProt P63218 (P63218 whole entry): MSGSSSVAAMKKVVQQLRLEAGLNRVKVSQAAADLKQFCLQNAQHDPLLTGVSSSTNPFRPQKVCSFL
Sequence of UniProt P22087 (P22087 whole entry): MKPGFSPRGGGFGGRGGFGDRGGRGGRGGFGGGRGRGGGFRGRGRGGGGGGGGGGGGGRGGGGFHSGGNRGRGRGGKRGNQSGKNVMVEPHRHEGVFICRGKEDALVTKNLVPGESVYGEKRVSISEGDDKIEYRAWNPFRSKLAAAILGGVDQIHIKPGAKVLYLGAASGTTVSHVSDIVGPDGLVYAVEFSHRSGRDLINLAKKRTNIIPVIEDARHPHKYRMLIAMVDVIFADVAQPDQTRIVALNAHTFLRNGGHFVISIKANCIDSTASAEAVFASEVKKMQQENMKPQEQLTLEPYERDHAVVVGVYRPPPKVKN
Sequence of UniProt P13995 (P13995 whole entry): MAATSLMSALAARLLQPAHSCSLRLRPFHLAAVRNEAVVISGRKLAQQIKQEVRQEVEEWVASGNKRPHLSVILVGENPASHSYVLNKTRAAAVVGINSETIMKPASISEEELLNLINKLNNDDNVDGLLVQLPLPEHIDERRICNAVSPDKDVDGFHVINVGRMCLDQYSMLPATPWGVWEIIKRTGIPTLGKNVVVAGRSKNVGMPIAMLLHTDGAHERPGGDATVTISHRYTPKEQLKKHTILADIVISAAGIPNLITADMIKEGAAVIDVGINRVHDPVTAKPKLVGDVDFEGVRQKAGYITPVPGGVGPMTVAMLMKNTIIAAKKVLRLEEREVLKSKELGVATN
Sequence of UniProt P61586 (P61586 whole entry): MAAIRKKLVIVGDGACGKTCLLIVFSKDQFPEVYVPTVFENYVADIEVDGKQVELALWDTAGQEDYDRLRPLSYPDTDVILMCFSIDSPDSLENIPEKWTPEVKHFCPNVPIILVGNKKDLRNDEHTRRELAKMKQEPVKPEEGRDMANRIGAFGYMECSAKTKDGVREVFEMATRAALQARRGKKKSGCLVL
Sequence of UniProt O95573 (O95573 whole entry): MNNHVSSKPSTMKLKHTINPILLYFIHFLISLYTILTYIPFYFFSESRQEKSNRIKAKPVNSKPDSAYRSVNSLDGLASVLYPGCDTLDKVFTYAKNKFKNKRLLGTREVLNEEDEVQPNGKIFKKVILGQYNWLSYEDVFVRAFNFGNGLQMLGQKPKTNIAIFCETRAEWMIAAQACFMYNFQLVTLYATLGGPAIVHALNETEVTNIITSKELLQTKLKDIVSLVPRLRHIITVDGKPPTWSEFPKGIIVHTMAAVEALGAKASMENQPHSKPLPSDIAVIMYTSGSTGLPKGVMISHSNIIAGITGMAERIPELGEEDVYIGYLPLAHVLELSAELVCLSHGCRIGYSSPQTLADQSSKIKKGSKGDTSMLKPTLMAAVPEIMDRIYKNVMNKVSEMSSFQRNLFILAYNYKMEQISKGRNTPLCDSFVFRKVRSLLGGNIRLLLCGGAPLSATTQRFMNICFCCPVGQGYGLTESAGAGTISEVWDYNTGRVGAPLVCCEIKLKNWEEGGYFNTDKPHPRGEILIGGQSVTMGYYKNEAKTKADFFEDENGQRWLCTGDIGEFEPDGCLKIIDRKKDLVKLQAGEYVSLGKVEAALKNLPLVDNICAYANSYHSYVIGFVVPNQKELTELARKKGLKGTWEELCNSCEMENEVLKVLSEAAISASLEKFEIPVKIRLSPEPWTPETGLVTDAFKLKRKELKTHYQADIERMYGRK
Sequence of UniProt O95639 (O95639 whole entry): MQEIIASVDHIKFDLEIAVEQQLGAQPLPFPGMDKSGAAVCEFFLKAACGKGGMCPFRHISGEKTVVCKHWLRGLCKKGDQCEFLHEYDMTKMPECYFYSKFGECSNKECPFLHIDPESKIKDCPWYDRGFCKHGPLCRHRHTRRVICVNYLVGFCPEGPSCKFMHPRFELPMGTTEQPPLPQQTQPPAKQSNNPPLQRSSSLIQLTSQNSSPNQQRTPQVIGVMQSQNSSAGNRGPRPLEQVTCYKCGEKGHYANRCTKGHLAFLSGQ
Sequence of UniProt Q05D32 (Q05D32 whole entry): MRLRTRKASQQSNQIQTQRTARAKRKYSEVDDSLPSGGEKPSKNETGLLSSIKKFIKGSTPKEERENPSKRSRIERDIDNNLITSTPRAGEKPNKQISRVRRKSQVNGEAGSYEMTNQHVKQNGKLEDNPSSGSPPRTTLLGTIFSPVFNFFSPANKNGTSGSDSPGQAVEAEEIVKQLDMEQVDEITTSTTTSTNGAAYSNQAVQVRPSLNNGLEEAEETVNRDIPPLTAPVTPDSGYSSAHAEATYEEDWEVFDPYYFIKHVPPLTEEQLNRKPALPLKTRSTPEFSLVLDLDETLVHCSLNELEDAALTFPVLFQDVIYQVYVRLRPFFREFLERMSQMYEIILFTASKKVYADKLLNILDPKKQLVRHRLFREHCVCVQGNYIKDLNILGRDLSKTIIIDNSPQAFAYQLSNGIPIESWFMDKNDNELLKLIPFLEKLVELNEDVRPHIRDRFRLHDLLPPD
Sequence of UniProt O95721 (O95721 whole entry): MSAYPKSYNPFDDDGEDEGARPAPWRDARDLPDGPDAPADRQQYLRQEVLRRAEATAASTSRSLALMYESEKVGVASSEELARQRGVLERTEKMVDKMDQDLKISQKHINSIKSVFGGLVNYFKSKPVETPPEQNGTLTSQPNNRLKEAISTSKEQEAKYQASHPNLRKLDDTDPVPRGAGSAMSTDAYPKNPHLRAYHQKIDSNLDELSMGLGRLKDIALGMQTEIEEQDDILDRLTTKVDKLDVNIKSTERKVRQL
Sequence of UniProt P67870 (P67870 whole entry, one chain of several): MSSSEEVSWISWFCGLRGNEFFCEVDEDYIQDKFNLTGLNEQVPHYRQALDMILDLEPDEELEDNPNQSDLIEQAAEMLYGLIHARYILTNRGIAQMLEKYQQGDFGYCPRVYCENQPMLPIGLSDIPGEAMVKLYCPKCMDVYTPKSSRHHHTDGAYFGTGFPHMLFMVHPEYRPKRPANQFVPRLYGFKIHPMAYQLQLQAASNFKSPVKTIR

Target	NP40-soluble protein abundance (concentration: 1mM)	NP40-soluble protein abundance (concentration: 2mM)	NP40-soluble protein abundance (concentration: 4mM)	NP40-soluble protein abundance (concentration: 6mM)	NP40-soluble protein abundance (concentration: 8mM)	NP40-soluble protein abundance (concentration: 10mM)
UniProt P63218	0.812 ± 0.15	0.735 ± 0.17	0.799 ± 0.22	0.72 ± 0.12	0.77 ± 0.16	0.678 ± 0.18
RHOA (UniProt P61586)	0.996 ± 0.14	1.01 ± 0.078	0.968 ± 0.06	1.09 ± 0.069	0.939 ± 0.023	0.944 ± 0.027
JAK1 (UniProt P23458)	1.21 ± 0.015	1.21 ± 0.022	1.23 ± 0.032	1.16 ± 0.043	1.27 ± 0.047	1.26 ± 0.041
HSPA4L (UniProt O95757)	0.964 ± 0.015	0.9785 ± 0.0092	0.951 ± 0.018	0.987 ± 0.018	0.937 ± 0.036	0.949 ± 0.019
CTDSPL2 (UniProt Q05D32)	1.13 ± 0.11	1.13 ± 0.07	1.27 ± 0.09	1.32 ± 0.082	1.33 ± 0.14	1.47 ± 0.03
UniProt Q02078-2|Q02078-6	0.954 ± 0.086	0.939 ± 0.046	0.936 ± 0.065	0.926 ± 0.036	0.907 ± 0.032	0.949 ± 0.048
CRTAP (UniProt O75718)	1.11 ± 0.024	1.14 ± 0.032	1.16 ± 0.024	1.19 ± 0.034	1.19 ± 0.033	1.2 ± 0.052
SGPL1 (UniProt O95470)	1.05 ± 0.14	1.03 ± 0.1	1.02 ± 0.086	0.965 ± 0.094	1.07 ± 0.079	1.06 ± 0.075
UniProt O75400|O75400-2	1.35 ± 0.075	1.44 ± 0.086	1.65 ± 0.097	2.14 ± 0.13	2.39 ± 0.13	2.62 ± 0.2
MTHFD2 (UniProt P13995)	1.02 ± 0.018	1.01 ± 0.02	0.995 ± 0.04	1.01 ± 0.043	1.01 ± 0.032	1 ± 0.026
UniProt P13674|P13674-2	1.01 ± 0.0016	1.01 ± 0.022	0.994 ± 0.027	1.03 ± 0.054	1.01 ± 0.034	1.04 ± 0.045
ACSL3 (UniProt O95573)	1.02 ± 0.05	1.05 ± 0.028	1.03 ± 0.036	1 ± 0.11	1.03 ± 0.041	1.01 ± 0.031
ATRN (UniProt O75882)	0.928 ± 0.039	0.947 ± 0.048	0.975 ± 0.015	0.959 ± 0.095	0.896 ± 0.01	0.899 ± 0.057
UniProt P67870|Q5SRQ6	0.972 ± 0.024	1 ± 0.021	1.013 ± 0.0063	1.05 ± 0.067	1.07 ± 0.019	1.04 ± 0.017
HSP90AB1 (UniProt P08238)	1.01 ± 0.063	0.99 ± 0.052	0.983 ± 0.05	0.928 ± 0.069	0.953 ± 0.022	0.964 ± 0.064
FXR2 (UniProt P51116)	1.68 ± 0.23	1.77 ± 0.15	2.06 ± 0.29	2.24 ± 0.27	2.26 ± 0.3	2.33 ± 0.26
TMEM63A (UniProt O94886)	0.9962 ± 0.0062	1.016 ± 0.004	1.01 ± 0.023	1.0012 ± 0.00078	0.961 ± 0.024	0.979 ± 0.01
SNAP29 (UniProt O95721)	0.967 ± 0.086	0.943 ± 0.043	0.939 ± 0.055	0.967 ± 0.04	0.939 ± 0.036	0.877 ± 0.046
UniProt O95639|O95639-2|O95639-3	1.3 ± 0.028	1.38 ± 0.046	1.52 ± 0.06	1.64 ± 0.1	1.7 ± 0.039	1.73 ± 0.078
TOP1 (UniProt P11387)	1.05 ± 0.019	1.088 ± 0.0094	1.22 ± 0.028	1.42 ± 0.035	1.599 ± 0.0062	1.78 ± 0.074
DDX58 (UniProt O95786)	1.06 ± 0.097	1.03 ± 0.063	1 ± 0.05	0.978 ± 0.078	1.03 ± 0.056	1.01 ± 0.055
FBL (UniProt P22087)	1.11 ± 0.075	1.13 ± 0.058	1.25 ± 0.047	1.544 ± 0.0074	1.93 ± 0.025	2.51 ± 0.15
UniProt P38398|P38398-7|P38398-4|P38398-8	1.02 ± 0.011	1.05 ± 0.071	1.03 ± 0.035	1.03 ± 0.086	1.02 ± 0.081	1.06 ± 0.03
UniProt Q02880-2	1.28 ± 0.061	1.36 ± 0.045	1.57 ± 0.067	1.73 ± 0.13	1.99 ± 0.11	2.07 ± 0.057
POLR3D (UniProt P05423)	0.986 ± 0.095	0.962 ± 0.062	0.949 ± 0.071	0.963 ± 0.12	0.965 ± 0.064	0.963 ± 0.065
